From PubChem BioAssay (EPA / NIEHS)
Where “and” joins values, the source holds several entries; their conditions need not be identical. Equal entries are not always repeated. Some structures have more than one record in an assay (separate samples or runs), and their calls can disagree. Calls of active or inactive are those of the source. The calls were made as follows: active = hit-call score of the fitted dose curve at least 0.9, where 1 is the maximum; inactive = score below 0.9.

How the values were obtained:
[1] = ATG_GLI_CIS: Attagene CIS-FACTORIAL HepG2 Assay for human Zinc Finger Protein GLI1 (AID 2282945); conditions: HepG2, Attagene cis-factorial reporter mRNA, GLI element; actives raise or lower the signal
Summary of the method: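 Transiently transfected HepG2 cells report endogenous transcription factor activity via cis-element-driven reporter units. After 24 h compound exposure, reporter mRNA was measured by RT-PCR with capillary electrophoresis; bidirectional fitting against DMSO baseline.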

[2] = target: Bile acid receptor (Homo sapiens) (UniProt Q96RI1); test: ATG_IR1_CIS: Attagene CIS-FACTORIAL HepG2 Assay for human Nuclear Receptor Subfamily 1 Group H Member 4 (NR1H4), IR1 submotif (AID 2282946); conditions: IR1 reporter transcription, actives raise or lower the signal
Bile acid receptor (Homo sapiens), sequence (Q96RI1 whole entry, looked up): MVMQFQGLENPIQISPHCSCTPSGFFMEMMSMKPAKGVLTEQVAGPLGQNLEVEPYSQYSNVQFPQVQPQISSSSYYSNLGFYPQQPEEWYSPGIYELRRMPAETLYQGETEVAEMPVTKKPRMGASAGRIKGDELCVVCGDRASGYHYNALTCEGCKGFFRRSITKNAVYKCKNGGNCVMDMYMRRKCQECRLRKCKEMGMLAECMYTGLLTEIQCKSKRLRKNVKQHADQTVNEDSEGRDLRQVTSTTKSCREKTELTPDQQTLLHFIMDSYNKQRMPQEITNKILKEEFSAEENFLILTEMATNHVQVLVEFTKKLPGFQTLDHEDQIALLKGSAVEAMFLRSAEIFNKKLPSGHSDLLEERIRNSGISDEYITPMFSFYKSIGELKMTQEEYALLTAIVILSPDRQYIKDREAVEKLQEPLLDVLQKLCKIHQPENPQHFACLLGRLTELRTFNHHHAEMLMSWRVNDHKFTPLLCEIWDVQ
Summary of the method: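 HepG2 cells transiently transfected with multiple cis-promoter-driven reporter units to measure endogenous transcription factor activity; 24 h exposure. Reporter mRNA read by RT-PCR, FAM labelling, HpaI digestion and capillary electrophoresis. Bidirectional fit versus DMSO.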

[3] = ATG_GRE_CIS: Attagene CIS-FACTORIAL HepG2 Assay for human Glucocorticoid Response Elements (GRE) (AID 2282947); conditions: HepG2 GRE cis-reporter, Attagene multiplex mRNA; actives raise or lower the signal
Summary of the method: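 Endogenous transcription factor activity is read through cis-element reporter constructs transiently transfected into HepG2 cells. After 24 h treatment, labelled RT-PCR products are resolved by capillary electrophoresis; DMSO sets baseline for bidirectional curve fitting.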

[4] = ATG_M_32_CIS: Attagene CIS-FACTORIAL HepG2 Assay for M32 Transcription Factor (Internal Marker) (AID 2282949); conditions: HepG2 Attagene cis-factorial M32 reporter, mRNA; actives raise or lower the signal;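 also: background control marker of the multiplexed CIS panel rather than a real target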
Summary of the method: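 Internal background marker read-out: RT-PCR/capillary electrophoresis fluorescence of reporter transcripts from transiently transfected HepG2 cells after 24 h chemical exposure. Activity fitted bidirectionally relative to DMSO negative control.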

[5] = ATG_M_06_CIS: Attagene CIS-FACTORIAL HepG2 Assay for M06 Transcription Factor (Internal Marker) (AID 2282950); conditions: HepG2 Attagene CIS-FACTORIAL M06 internal marker reporter; actives raise or lower the signal
Summary of the method: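 One of many multiplexed endpoints: HepG2 reporter mRNA after 24 h dosing, detected by RT-PCR and capillary electrophoresis fluorescence; gain or loss of signal analysed against DMSO.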

[6] = target: Hypoxia-inducible factor 1-alpha (Homo sapiens) (UniProt Q16665); test: ATG_HIF1a_CIS: Attagene CIS-FACTORIAL HepG2 Assay for human Hypoxia Inducible Factor 1 (HIF1A) (AID 2282951); conditions: HepG2 Attagene cis-factorial HIF1a reporter transcription; actives raise or lower the signal
Hypoxia-inducible factor 1-alpha (Homo sapiens), sequence (Q16665 whole entry, looked up): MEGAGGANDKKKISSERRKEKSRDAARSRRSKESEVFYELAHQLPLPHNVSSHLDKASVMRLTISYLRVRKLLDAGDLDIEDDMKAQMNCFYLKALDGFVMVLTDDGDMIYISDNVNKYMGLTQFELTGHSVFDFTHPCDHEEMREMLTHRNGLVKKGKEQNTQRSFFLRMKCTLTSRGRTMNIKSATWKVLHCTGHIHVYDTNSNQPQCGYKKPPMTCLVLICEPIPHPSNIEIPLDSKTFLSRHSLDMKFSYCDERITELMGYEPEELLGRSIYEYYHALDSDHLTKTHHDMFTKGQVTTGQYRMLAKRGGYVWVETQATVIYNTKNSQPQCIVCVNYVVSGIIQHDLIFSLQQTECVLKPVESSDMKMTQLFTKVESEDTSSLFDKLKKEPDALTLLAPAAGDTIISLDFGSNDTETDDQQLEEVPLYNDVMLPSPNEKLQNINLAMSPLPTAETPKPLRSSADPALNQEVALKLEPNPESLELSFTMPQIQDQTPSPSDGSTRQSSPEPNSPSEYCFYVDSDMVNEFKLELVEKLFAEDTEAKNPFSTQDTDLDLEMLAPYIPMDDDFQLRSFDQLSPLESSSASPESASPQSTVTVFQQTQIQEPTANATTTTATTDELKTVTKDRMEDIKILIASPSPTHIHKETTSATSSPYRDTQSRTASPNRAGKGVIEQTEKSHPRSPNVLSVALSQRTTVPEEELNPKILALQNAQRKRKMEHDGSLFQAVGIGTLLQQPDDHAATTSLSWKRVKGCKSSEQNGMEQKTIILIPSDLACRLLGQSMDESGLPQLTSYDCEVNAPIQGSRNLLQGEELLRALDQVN
Summary of the method: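 Cis-element reporter constructs were transiently transfected into HepG2 cells, which were treated for 24 h; reporter RNA was reverse-transcribed, amplified, labelled and resolved by capillary electrophoresis.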

[7] = target: Hepatocyte nuclear factor 6 (Homo sapiens) (UniProt Q9UBC0); test: ATG_HNF6_CIS: Attagene CIS-FACTORIAL HepG2 Assay for human Hepatocyte Nuclear Factor 6 (HNF6) (AID 2282952); conditions: HepG2 Attagene cis-factorial HNF6 reporter transcription; actives raise or lower the signal
Hepatocyte nuclear factor 6 (Homo sapiens), sequence (Q9UBC0 whole entry, looked up): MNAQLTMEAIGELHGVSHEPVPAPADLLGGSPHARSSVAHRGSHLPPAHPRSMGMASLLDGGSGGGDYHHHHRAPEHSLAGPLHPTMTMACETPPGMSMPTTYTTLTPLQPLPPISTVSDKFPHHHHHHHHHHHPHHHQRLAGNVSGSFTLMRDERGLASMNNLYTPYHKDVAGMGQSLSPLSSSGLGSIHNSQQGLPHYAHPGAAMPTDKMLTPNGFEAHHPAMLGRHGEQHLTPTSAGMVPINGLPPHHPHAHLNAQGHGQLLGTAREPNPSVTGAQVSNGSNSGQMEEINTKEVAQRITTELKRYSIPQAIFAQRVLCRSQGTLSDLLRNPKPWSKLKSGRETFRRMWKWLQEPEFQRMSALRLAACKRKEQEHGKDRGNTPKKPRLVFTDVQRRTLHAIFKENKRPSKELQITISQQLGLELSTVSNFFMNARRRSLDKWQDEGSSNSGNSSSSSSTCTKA
Summary of the method: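 Transiently transfected HepG2 cells expressing cis-regulated reporter transcription units were exposed to chemical for 24 h in a 24-well format. Reporter transcript abundance was determined by fluorescence capillary electrophoresis.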

[8] = target: Heat shock factor protein 1 (Homo sapiens) (UniProt Q00613); test: ATG_HSE_CIS: Attagene CIS-FACTORIAL HepG2 Assay for human Heat Shock Transcription Factor 1 (HSE) (AID 2282953); conditions: HepG2 HSE cis-reporter, Attagene RNA transcription; actives raise or lower the signal
Heat shock factor protein 1 (Homo sapiens), sequence (Q00613 whole entry, looked up): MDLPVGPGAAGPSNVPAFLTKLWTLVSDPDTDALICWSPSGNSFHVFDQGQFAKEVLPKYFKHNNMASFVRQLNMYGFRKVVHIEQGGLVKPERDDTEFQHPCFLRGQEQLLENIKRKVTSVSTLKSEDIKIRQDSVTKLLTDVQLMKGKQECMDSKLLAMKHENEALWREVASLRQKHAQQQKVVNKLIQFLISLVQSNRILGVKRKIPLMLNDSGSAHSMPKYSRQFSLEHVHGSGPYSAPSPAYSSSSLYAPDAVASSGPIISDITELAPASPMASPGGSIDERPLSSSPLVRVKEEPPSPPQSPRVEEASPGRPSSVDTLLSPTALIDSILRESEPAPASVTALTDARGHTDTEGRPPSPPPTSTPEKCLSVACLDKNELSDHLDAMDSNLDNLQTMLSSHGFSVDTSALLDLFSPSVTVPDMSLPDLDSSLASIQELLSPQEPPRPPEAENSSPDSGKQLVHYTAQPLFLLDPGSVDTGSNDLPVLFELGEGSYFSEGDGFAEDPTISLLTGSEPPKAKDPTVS
Summary of the method: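 Using HepG2 with transfected cis-driven reporter constructs, compound effects on endogenous factor activity are scored as reporter mRNA change at 24 h. Detection: RT-PCR, HpaI digestion, capillary electrophoresis; bidirectional fitting to DMSO.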

[9] = ATG_MRE_CIS: Attagene CIS-FACTORIAL HepG2 Assay for human Metal Responsive Element (MRE) (AID 2282954); conditions: HepG2 MRE cis-reporter transcription, Attagene multiplex; actives raise or lower the signal
Summary of the method: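 Fluorescent reporter fragments separated by capillary electrophoresis give mRNA induction for the MRE unit after 24 h treatment of transfected HepG2 cells. Endogenous transcription-factor activity is read; DMSO serves as negative control and baseline.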

[10] = ATG_ISRE_CIS: Attagene CIS-FACTORIAL HepG2 Assay for human Interferon Regulatory Factor 1 (IRF1) binding to an Interferon-Stimulated Response Element (ISRE) (AID 2282948); conditions: HepG2 ISRE cis-reporter (Attagene), mRNA transcription readout; actives raise or lower the signal
Summary of the method: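 Quantitation relies on labelled RT-PCR fragments separated by capillary electrophoresis. Human HepG2 cells bearing cis-promoter reporter constructs were treated 24 h; DMSO served as baseline for bidirectional fitting.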

Measured: AC50

FC(F)=C(F)C(F)(F)C(F)(F)C(F)(F)C(F)(F)C(F)(F)C(F)(F)F
not listed: [10]
inactive: all other assays above

NC(=O)N(O)[C@@H]1COc2cc(OCc3ccccc3)ccc21
not listed: [3] | [6] | [9]
inactive: all other assays above

O=S(=O)(O)c1ccc(N=Nc2c(O)ccc3cc(S(=O)(=O)O)ccc23)cc1
not listed: [6] | [10]
inactive: all other assays above

S=P(N1CC1)(N1CC1)N1CC1
not listed: [9]
inactive: all other assays above

CC(C)C(=O)Nc1ccc([N+](=O)[O-])c(C(F)(F)F)c1
inactive: [1] | [2] | [4] | [5] | [7]

CCCCCCCCCCCCCCCCOS(=O)(=O)O
active: [10] 22.8 µM
not listed: [3] | [6] | [9]
inactive: all other assays above

O=C(Cl)C(F)(F)C(F)(F)C(F)(F)C(=O)Cl
not listed: [3] | [9]
inactive: all other assays above

Cc1ncc([C@@H](CCCCCCc2ccc3c(n2)NCCC3)CC(=O)O)cn1
not listed: [3] | [8]
inactive: all other assays above

NCC(F)(F)C(F)(F)C(F)(F)C(F)(F)F
not listed: [3] | [9] | [10]
inactive: all other assays above

O=C(O)c1cccc(C(=O)O)c1
not listed: [3] | [8] | [10]
inactive: all other assays above

OC[C@H]1O[C@@](CO)(O[C@H]2O[C@H](CO)[C@@H](O)[C@H](O)[C@H]2O)[C@@H](O)[C@@H]1O
not listed: [3] | [6] | [8]
inactive: all other assays above

Nc1ccn([C@@H]2O[C@H](CO)[C@@H](O)[C@@H]2O)c(=O)n1
not listed: [8] | [9]
inactive: all other assays above

Cn1c(=O)c2[nH]cnc2n(C)c1=O
not listed: [3] | [6] | [9]
inactive: all other assays above

FC(F)(F)COC(OCC(F)(F)F)OCC(F)(F)F
not listed: [6]
inactive: all other assays above

OC(O)(C(F)C(O)(O)C(F)(F)F)C(F)(F)F
active: [10] 27.8 µM and 9.44 µM
not listed: [3] | [6] | [8]
inactive: all other assays above

C[Si](C)(C)C(F)(F)C(F)(F)C(F)(F)F
inactive: [1] | [2] | [10] | [4] | [5] | [7]

OCCC(F)(F)C(F)(F)C(F)(F)C(F)(F)F
inactive: all assays above

OCc1c[nH]c2ccccc12
active: [6] 2.91 µM and 19.8 µM and 1.45 µM
inactive: [1] | [2] | [4] | [5] | [6] | [7]

O=S(=O)(O)CCC(F)(F)C(F)(F)C(F)(F)C(F)(F)C(F)(F)C(F)(F)F
not listed: [3] | [9] | [10]
inactive: all other assays above

FC(F)(F)C(F)(F)C(F)(F)C(F)(F)C(F)(F)C(F)(F)I
not listed: [8]
inactive: all other assays above

CCCOc1ccc(S(=O)(=O)N2CCN(CC)CC2)cc1-c1nc2c(CC)n(Cc3ccccn3)nc2c(=O)[nH]1
active: [2] 100 µM | [10] 70 µM | [6] 19.8 µM
not listed: [3] | [9]
inactive: all other assays above

CCCCCOC(C)=O
inactive: all assays above

O=C(O)[C@H](O)[C@@H](O)C(=O)O
not listed: [6] | [8]
inactive: all other assays above

Cc1nc(-c2ccccn2)ncc1C(=O)Nn1cc(C)c2cc(F)ccc21
inactive: [1] | [2] | [4] | [5] | [7]
active: [6] 48 µM

FC(F)C(F)(F)COCC1CO1 (centres undefined)
not listed: [3] | [10]
inactive: all other assays above

Cc1cccc(O)c1C
active: [2] 23.7 µM
inactive: [1] | [2] | [10] | [4] | [5] | [7] | [8] | [9]

C=CCc1cc(S(=O)(=O)c2ccc(O)c(CC=C)c2)ccc1O
inactive: [1] | [4] | [5] | [6] | [7]
active: [2] 51.1 µM

CC(C)CCCCCCOC(=O)C1CCCCC1C(=O)OCCCCCCC(C)C (centres undefined)
inactive: [1] | [2] | [4] | [5] | [6] | [7]

CCCCCCOC(=O)CC(CC(=O)OCCCCCC)(OC(=O)CCC)C(=O)OCCCCCC
not listed: [2]
inactive: all other assays above

NNC(=O)c1ccncc1
not listed: [2] | [6] | [8]
inactive: all other assays above

CCCCCCCCCC
inactive: [1] | [2] | [4] | [5] | [7]

c1ccc2cc3ccccc3cc2c1
inactive: [1] | [2] | [4] | [5] | [7] | [9]

COS(C)(=O)=O
inactive: [1] | [3] | [10] | [4] | [5] | [7]

CCOc1ccc2[nH]cc(C(=O)NCc3ccccc3)c(=O)c2n1
not listed: [3] | [6] | [10]
inactive: all other assays above

C[C@]12C=CC(=O)C=C1CC[C@H]1[C@@H]3C[C@@H](O)[C@](O)(C(=O)CO)[C@@]3(C)C[C@H](O)[C@@]12F
not listed: [2] | [3] | [8]
inactive: all other assays above

c1ccc(C(O[C@@H]2CCCN(CCc3ccc4c(c3)OCO4)C2)c2ccccc2)cc1
active: [6] 47.1 µM | [9] 33 µM
not listed: [2] | [8]
inactive: all other assays above

COc1cc(C(C)C)c2c(c1)S(=O)(=O)N(COc1cc(=O)n3cccc(OCCN4CCCCC4)c3n1)C2=O
active: [5] 12.3 µM | [7] 13.9 µM | [8] 2.75 µM | [9] 9.28 µM
inactive: [1] | [2] | [4]

OC(Cn1cncn1)(Cn1cncn1)c1ccc(F)cc1F
not listed: [2] | [6] | [8]
inactive: all other assays above

Cc1ccc(S(=O)(=O)NC(=O)NN2CCCCCC2)cc1
not listed: [2] | [6]
inactive: all other assays above

CC[C@H](C)C(=O)O[C@H]1C[C@H](O)C=C2C=C[C@H](C)[C@H](CC[C@@H](O)C[C@@H](O)CC(=O)O)[C@H]21
not listed: [2] | [8] | [10]
inactive: all other assays above

CCCCCCCC1CCC(=O)O1 (centres undefined)
inactive: [1] | [3] | [10] | [4] | [5]

O=C(O)c1cccc(C[C@@H]2COc3ccc(OCc4nc5cc(F)ccc5s4)cc3[C@@H]2O)c1
inactive: [1] | [3] | [4] | [5] | [6] | [7]

CCCCCCCC/C=C\CCCCCCCC(=O)OC[C@@H](O)[C@H]1OC[C@H](O)[C@H]1O
not listed: [2] | [8] | [9]
inactive: all other assays above

C[C@@H](Oc1ccc(CNC(=O)c2cccnc2Oc2ccc3c(c2)OCO3)c(F)c1)C(=O)O
inactive: [1] | [2] | [4] | [5] | [7] | [9]

OC[C@H]1O[C@@H]2O[C@H]3[C@H](O)[C@@H](O)[C@@H](O[C@H]4[C@H](O)[C@@H](O)[C@@H](O[C@H]5[C@H](O)[C@@H](O)[C@@H](O[C@H]6[C@H](O)[C@@H](O)[C@@H](O[C@H]7[C@H](O)[C@@H](O)[C@@H](O[C@H]1[C@H](O)[C@H]2O)O[C@@H]7CO)O[C@@H]6CO)O[C@@H]5CO)O[C@@H]4CO)O[C@@H]3CO
inactive: [1] | [10] | [4] | [5] | [6] | [7]

CCCC(CCC)C(=O)O
inactive: [1] | [3] | [4] | [5] | [8]

Cc1nccn1-c1ccc(Sc2cccc(C3(C(N)=O)CCOCC3)c2)cc1
active: [2] 1.01 µM | [7] 7.22 µM
inactive: [1] | [4] | [5] | [8]

OCCOCCOCCO
inactive: [1] | [10] | [4] | [5] | [6] | [7]
